Test in all cases: log2 ratio of Biotin-Ahx-Ub-VS probe labelling (fragment/DMSO); higher = less target engagement (more negative = stronger competition), active = hit call of the paper (q ≤ 0.05, log2 ratio ≤ -1)
Holding throughout (details): compound concentration: 200 uM; treatment time: 3 h

One test has as its target T1, OTUD6B (UniProt Q8N6M0).
T1 sequence (whole entry): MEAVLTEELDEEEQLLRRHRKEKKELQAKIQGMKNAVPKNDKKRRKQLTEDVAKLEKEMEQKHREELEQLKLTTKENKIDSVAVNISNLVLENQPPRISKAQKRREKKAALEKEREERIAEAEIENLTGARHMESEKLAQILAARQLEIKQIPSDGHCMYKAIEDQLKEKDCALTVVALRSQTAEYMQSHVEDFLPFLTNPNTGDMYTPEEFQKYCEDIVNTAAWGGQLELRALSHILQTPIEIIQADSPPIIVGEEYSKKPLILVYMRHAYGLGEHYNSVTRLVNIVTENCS
In a few lines:
(§1)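 The table lists average log2 ratios of fragment over vehicle, from an unpaired t-test on global-median-normalised Spectronaut label-free quantities. Proteins with ≥2 unique peptides were used. Samples were HEK293T lysate (495 µg) treated in triplicate with fragment at 200 µM or vehicle for 3 h, then with Biotin-Ahx-Ub-VS (0.5 µM final) for 1 h, with labelled DUBs NeutrAvidin-enriched and run by diaPASEF LC-MS/MS.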

The target in the next test is T2, OTUD7B (UniProt Q6GQQ9).
T2 sequence (whole entry): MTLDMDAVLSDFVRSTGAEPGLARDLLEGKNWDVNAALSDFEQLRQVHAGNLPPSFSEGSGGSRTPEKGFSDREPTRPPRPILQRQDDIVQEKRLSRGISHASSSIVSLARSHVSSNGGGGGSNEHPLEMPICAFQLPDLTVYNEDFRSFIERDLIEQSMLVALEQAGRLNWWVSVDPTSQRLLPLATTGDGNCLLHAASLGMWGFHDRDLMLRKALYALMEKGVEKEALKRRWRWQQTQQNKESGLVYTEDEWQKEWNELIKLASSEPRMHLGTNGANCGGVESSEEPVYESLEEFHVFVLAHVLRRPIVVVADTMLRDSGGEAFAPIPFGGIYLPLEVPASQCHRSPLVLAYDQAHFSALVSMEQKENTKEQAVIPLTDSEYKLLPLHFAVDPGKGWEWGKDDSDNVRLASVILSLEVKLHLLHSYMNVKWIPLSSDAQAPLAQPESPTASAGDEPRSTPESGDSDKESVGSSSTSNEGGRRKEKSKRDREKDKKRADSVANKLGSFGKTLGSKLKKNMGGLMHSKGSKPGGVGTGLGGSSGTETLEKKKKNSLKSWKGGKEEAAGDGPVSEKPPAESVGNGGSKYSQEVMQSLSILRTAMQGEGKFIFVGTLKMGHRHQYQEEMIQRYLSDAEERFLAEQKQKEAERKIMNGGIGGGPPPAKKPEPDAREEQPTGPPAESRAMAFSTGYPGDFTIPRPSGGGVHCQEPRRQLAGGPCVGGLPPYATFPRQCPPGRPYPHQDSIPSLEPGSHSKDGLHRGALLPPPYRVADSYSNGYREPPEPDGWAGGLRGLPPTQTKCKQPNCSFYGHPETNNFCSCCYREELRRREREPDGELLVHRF
In outline: as §1

The target of a further test is PRPF8 (UniProt Q6P2Q9). In a few lines:
as §1

The target of another test is T3, PSMD7 (UniProt P51665).
T3 sequence (whole entry): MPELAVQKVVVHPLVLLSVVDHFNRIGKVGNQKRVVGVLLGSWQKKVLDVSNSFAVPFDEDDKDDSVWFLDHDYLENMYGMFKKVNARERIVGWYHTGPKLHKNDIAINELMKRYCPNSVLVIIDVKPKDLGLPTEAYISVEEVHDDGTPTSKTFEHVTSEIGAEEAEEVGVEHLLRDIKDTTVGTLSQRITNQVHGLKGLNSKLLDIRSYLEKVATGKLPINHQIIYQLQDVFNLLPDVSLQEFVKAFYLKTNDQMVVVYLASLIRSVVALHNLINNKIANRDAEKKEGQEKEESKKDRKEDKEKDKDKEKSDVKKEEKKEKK
In a few lines:
as §1

A further test concerns the target UCHL1 (UniProt P09936). In a few lines:
as §1

For the next test, the target named is T4, UCHL3 (UniProt P15374).
T4 sequence (whole entry): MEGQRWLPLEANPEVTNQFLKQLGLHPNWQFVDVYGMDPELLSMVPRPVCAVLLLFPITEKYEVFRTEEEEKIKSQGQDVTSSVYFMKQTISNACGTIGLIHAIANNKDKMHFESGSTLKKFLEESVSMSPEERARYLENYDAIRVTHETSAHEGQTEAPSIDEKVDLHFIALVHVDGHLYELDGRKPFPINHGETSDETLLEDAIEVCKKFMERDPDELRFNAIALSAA
In a few lines:
as §1

The target in a further test is T5, UCHL5 (UniProt Q9Y5K5).
T5 sequence (whole entry): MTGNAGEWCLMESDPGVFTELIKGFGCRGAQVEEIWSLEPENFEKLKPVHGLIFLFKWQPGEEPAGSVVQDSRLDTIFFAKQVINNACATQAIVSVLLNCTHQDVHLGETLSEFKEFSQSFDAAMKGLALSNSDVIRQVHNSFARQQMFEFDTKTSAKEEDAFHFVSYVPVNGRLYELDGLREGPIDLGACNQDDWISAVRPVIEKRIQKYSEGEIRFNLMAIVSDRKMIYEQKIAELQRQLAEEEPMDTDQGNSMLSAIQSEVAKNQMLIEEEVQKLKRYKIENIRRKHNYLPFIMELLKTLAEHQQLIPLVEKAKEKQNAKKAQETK
In a few lines: as §1

The target of the next test is USP10 (UniProt Q14694). In a few lines: as §1
The target in the next test is T6, USP15 (UniProt Q9Y4E8).
T6 sequence (whole entry): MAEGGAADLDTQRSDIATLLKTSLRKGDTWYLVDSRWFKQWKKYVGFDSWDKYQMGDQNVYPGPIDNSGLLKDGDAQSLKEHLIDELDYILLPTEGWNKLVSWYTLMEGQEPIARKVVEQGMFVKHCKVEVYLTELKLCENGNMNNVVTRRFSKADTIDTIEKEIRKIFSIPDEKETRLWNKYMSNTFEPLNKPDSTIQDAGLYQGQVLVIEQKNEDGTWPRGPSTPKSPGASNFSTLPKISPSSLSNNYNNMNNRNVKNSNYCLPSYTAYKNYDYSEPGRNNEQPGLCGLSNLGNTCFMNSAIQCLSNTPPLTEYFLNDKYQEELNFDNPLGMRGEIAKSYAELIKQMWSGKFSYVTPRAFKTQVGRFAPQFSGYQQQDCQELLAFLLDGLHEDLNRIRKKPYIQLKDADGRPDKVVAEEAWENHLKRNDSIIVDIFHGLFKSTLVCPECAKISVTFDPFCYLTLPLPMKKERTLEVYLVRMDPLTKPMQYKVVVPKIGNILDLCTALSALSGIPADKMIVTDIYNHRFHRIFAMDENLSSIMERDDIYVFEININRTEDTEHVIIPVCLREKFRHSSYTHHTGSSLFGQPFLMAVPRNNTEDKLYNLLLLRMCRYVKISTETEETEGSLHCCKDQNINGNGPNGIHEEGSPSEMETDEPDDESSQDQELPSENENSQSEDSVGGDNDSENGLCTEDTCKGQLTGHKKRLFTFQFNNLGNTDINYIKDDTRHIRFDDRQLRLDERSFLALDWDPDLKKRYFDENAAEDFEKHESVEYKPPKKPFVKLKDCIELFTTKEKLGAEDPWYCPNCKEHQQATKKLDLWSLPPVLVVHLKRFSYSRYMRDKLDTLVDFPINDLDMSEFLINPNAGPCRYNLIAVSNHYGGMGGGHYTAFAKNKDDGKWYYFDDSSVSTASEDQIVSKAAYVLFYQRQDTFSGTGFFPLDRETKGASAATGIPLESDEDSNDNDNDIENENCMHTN
In outline:
as §1

A further test concerns the target USP16 (UniProt Q9Y5T5). In a few lines:
as §1

A number with no mark means an inactive call.

Sequence of USP16 (Q9Y5T5 whole entry, looked up): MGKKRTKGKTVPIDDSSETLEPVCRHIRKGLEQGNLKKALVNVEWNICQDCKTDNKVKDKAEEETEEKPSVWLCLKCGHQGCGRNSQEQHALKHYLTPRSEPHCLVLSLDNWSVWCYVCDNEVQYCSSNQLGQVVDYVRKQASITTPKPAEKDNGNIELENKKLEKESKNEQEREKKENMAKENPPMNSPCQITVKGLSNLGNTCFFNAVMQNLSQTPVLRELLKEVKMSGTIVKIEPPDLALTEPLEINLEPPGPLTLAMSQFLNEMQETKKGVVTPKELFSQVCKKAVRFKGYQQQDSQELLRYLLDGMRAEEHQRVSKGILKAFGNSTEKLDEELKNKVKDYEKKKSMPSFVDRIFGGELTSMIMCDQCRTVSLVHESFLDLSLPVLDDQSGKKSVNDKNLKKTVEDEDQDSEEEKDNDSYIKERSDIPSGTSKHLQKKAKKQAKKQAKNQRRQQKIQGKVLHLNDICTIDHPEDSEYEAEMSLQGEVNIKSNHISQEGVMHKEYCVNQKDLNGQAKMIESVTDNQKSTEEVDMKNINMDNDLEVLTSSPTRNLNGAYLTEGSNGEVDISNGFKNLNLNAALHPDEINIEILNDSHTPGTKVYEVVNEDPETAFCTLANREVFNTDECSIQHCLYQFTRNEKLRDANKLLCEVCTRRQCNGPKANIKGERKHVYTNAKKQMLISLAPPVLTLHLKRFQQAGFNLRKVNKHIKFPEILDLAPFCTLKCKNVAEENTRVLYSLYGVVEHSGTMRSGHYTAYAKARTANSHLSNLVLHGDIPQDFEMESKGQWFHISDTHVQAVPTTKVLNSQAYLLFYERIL
Sequence of USP10 (Q14694 whole entry): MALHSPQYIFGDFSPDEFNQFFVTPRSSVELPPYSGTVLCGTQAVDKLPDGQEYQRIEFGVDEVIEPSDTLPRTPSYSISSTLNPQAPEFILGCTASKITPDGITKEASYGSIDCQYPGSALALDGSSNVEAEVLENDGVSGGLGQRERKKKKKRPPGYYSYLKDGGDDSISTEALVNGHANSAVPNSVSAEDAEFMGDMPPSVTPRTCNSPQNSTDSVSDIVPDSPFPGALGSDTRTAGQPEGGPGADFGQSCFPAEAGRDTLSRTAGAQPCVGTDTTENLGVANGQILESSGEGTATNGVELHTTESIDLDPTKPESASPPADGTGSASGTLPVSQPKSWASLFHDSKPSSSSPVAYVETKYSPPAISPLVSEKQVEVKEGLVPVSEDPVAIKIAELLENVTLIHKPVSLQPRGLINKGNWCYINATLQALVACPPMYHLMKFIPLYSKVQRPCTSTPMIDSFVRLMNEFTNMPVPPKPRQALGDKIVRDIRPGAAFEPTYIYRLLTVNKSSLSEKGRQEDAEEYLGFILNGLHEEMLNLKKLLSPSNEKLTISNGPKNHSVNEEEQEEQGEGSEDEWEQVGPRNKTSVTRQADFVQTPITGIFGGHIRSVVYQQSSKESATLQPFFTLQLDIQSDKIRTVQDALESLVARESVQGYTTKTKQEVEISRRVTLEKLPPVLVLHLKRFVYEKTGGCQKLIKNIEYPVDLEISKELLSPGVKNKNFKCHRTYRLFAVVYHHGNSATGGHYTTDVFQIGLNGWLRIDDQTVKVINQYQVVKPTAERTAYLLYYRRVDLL
Sequence of UCHL1 (P09936 whole entry, looked up): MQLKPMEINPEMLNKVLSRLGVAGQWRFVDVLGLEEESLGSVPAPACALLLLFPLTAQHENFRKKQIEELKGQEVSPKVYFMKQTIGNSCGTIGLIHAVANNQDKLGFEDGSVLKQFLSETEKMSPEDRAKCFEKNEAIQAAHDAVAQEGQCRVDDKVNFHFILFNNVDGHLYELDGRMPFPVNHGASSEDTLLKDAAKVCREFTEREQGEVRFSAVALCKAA

Turning to `Cc1cc(C2CCCN2C(=O)CCl)nn1C.Cl` (stereo not given), the “log2 ratio of Biotin-Ahx-Ub-VS probe labelling” value in the test with OTUD6B was -0.252; with OTUD7B, -0.142; in the test with PRPF8, 0.0171; in the test with PSMD7, -0.218; in the test with UCHL1, -1.54 (active); in the test with UCHL3 it was 0.3. For the same molecule, the “log2 ratio of Biotin-Ahx-Ub-VS probe labelling” value in the test with UCHL5 is -0.218; in the test with USP10, -0.132; in the test with USP15, -0.246; in the test with USP16, -0.631.

For the origin of these results see the supplement of paper PMC11732987, “Enantioselective OTUD7B fragment discovery through chemoproteomics screening and high-throughput optimisation” (Communications Chemistry, 2025).
